Bim-Mcl-1: inhibitors of Bim-Mcl-1 interaction, human; Q07820; Bead-based flow cytometry, Bim peptide-Mcl-1 binding; inhibition, % at 10 µM; actives 0.1% (n = 190,000); in the data active = inhibition above about 40%;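 also: 0% = no compound tracer wells and 100% = peptide blocker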
Target sequence (Q07820 whole entry, looked up): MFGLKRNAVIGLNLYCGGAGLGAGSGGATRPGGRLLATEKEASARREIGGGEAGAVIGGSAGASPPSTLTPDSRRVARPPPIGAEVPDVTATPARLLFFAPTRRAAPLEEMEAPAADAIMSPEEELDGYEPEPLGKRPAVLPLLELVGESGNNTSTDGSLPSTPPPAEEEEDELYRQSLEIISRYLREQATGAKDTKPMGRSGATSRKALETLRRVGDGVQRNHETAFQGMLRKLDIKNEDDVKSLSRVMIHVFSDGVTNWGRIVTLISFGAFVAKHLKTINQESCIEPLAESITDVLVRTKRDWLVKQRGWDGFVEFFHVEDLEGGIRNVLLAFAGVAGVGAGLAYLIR
m-calpain inh: blocks pig calpain II enzyme activity. actives 0.37% (n = 220,000). AID 1236. inhibition, % at 16 µM. purified calpain II, fluorogenic peptide substrate, 30 min;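 active = inhibition above about 50%, limit read from the data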
Mcl1 Noxa PPI: disrupts binding of human Mcl-1 to Noxa peptide; Q07820; TR-FRET Mcl-1/Noxa peptide binding, 2 h; inhibition, % at 21.7 µM; actives 1.5% (n = 220,000); AID 1022;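 active = compounds that cut the protein-peptide binding signal by more than 50% relative to plate controls in a single-dose test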;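 also: His-tagged Mcl-1 with rhodamine Noxa BH3 peptide and terbium anti-His antibody; 0% = Mcl-1 plus Noxa peptide wells and 100% = peptide-only wells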
Mcl1-Bid inh: Mcl-1/Bid interaction inhibition; actives 0.97% (n = 220,000); TR-FRET Mcl-1/Bid-Dy647 peptide binding, 1536-well; inhibition, % at 21.7 µM; Q07820; AID 1021;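 active = compounds that cut the binding signal by more than half at the single screening dose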;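 also: His-tagged Mcl-1 with europium anti-His antibody binding Bid BH3 peptide; 0% = Mcl-1 plus peptide wells and 100% = peptide-only wells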
14-3-3 Bad inh: disrupts binding of bovine 14-3-3 zeta to phospho-Bad peptide | inhibition, % at 21.7 µM | TR-FRET 14-3-3zeta/Dy647-pBad peptide displacement, 1 h | actives 0.71% (n = 220,000);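 active = inhibition above about 70%, limit read from the data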;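 also: 0% = full 14-3-3 plus peptide FRET controls and 100% = background without 14-3-3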
NCF1 inh: inhibitors of human p47phox binding. inhibition, % at 24.7 µM. p47phox/p22phox peptide binding, fluorescence polarization, 2 h. P14598. actives 0.53% (n = 220,000);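 active = inhibition above about 30%, limit read from the data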;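 also: 0% = p47phox with labelled peptide and 100% = labelled peptide alone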
Active calls of the source: *; [ ] = dose if it differs, or a comment. Sampled rows, rich in hits. Any-hit rate of the full collection: about 3.4%.

Screening COC(=O)c1c(C)oc(C)c1S(=O)(=O)N1CCCC1 returned m-calpain inh -20.0, Mcl1 Noxa PPI -3.6, Mcl1-Bid inh -16.4, 14-3-3 Bad inh -15.4 and NCF1 inh -7.5.
For O=C(NC(=S)Nc1ccc2c(c1)OCCO2)c1ccccc1F the results were Bim-Mcl-1 -3.0, m-calpain inh -2.6, Mcl1 Noxa PPI 33.1, Mcl1-Bid inh 67.8*, 14-3-3 Bad inh -2.3 and NCF1 inh 6.2.
`Brc1c(NC2=NCCN2)ccc2nccnc12` gave Bim-Mcl-1 0.0, m-calpain inh 0.8, Mcl1 Noxa PPI 58.8*, Mcl1-Bid inh 2.4, 14-3-3 Bad inh -0.1 and NCF1 inh -2.4.
COc1ccc(-c2cc(=O)oc3cc(OCC(=O)c4cccc([N+](=O)[O-])c4)ccc23)cc1 was read as Bim-Mcl-1 2.0, m-calpain inh 14.3, Mcl1 Noxa PPI 45.7, Mcl1-Bid inh 50.1, 14-3-3 Bad inh 70.5*[fluorescence artefact?] and NCF1 inh 63.8*.
O=C(COC(=O)c1ccc(S(=O)(=O)N2CCCC2)cc1)Nc1ccc(N2CCOCC2)cc1 was read as Bim-Mcl-1 -2.0, m-calpain inh -22.9, Mcl1 Noxa PPI 33.4, Mcl1-Bid inh -19.8, 14-3-3 Bad inh -8.8 and NCF1 inh -2.1.
Screening COc1ccc(NC(=O)c2cc3c(=O)n(C)c4ccccc4c3s2)cc1OC returned Bim-Mcl-1 -3.0, m-calpain inh -149.0, Mcl1 Noxa PPI 40.6, Mcl1-Bid inh 55.3*, 14-3-3 Bad inh 5.7 and NCF1 inh 13.7.
`C#CCOCCOCCOCCNc1nc(N2CCN(C(=O)[C@H](CCCCN)n3cc(C(N)COC(=O)C(F)(F)F)nn3)CC2)nc(N2CCN(C(=O)[C@H](CCCCN)n3cc(C(N)CC(C)C)nn3)CC2)n1` (stereo partly specified) gave m-calpain inh -20.3, Mcl1 Noxa PPI -18.6, Mcl1-Bid inh -38.1, 14-3-3 Bad inh 5.1 and NCF1 inh 33.8*.
`CCCCNC(=O)c1cc2n(n1)C(C(F)(F)F)CC(c1ccccc1)N2` (stereo unspecified) gave Bim-Mcl-1 -2.0, m-calpain inh 27.9, Mcl1 Noxa PPI 13.3, Mcl1-Bid inh 2.0, 14-3-3 Bad inh -9.7 and NCF1 inh 57.4*.
`O=C(/C=C/c1cccc(Br)c1)N1CCN(c2cccc(C(F)(F)F)c2)CC1` gave Bim-Mcl-1 -26.0, m-calpain inh 12.9, Mcl1 Noxa PPI 1.1, Mcl1-Bid inh -10.9, 14-3-3 Bad inh 5.2 and NCF1 inh -4.2.
Screening CCc1[nH]c(=O)c(C#N)c2c1CCCC2 returned Bim-Mcl-1 0.0, m-calpain inh -31.4, Mcl1 Noxa PPI 9.4, Mcl1-Bid inh -10.8 and NCF1 inh 32.9*.
Screening COC(=O)C(Cc1ccccc1)NC(=S)NC(=O)c1ccccc1 (stereo unspecified) returned Bim-Mcl-1 1.0, m-calpain inh 25.2, Mcl1 Noxa PPI 0.7, Mcl1-Bid inh -16.6, 14-3-3 Bad inh -12.0 and NCF1 inh -5.8.
Cc1ccc(Nc2nc(N)nc(CSC(=S)N3CCOCC3)n2)cc1 was read as Bim-Mcl-1 -5.0, m-calpain inh -2.2, Mcl1 Noxa PPI 11.2, Mcl1-Bid inh -55.4, 14-3-3 Bad inh 2.1 and NCF1 inh -6.2.
`COCCN1Cc2cccc(C(=O)Nc3ccc(C)cc3)c2C1=O` gave Bim-Mcl-1 -2.0, m-calpain inh 25.7, Mcl1 Noxa PPI 16.3, Mcl1-Bid inh -45.7, 14-3-3 Bad inh 1.5 and NCF1 inh 8.4.
For CC(C)(C)OC(=O)N1CCC2(CC1)C(C#N)=C(N)OC1=C2C(=O)CCC1 the results were Bim-Mcl-1 -3.0, m-calpain inh 11.4, Mcl1 Noxa PPI 46.8, Mcl1-Bid inh -22.5, 14-3-3 Bad inh -3.2 and NCF1 inh 0.2.
Screening CC1=NN(c2ccccc2)C(=O)/C1=C/C=C/c1ccc(N(C)C)cc1 returned Bim-Mcl-1 2.0, m-calpain inh -9.3, Mcl1 Noxa PPI -0.1, Mcl1-Bid inh -25.3, 14-3-3 Bad inh -17.1 and NCF1 inh 44.1*.
For CCN(CC)C(=O)CC(c1cc(OC)c(OC)c(OC)c1)c1c(OC)cc(OC)c2c(-c3ccccc3)cc(=O)oc12 (stereo unspecified) the results were m-calpain inh -53.9, Mcl1 Noxa PPI 96.1*, Mcl1-Bid inh -92.8, 14-3-3 Bad inh 61.5 and NCF1 inh -6.4.
Screening Cc1ccc(OP(=O)(Nc2c(C)n(C)n(-c3ccccc3)c2=O)Oc2ccc(C)cc2)cc1 returned Bim-Mcl-1 3.0, m-calpain inh 21.7, Mcl1 Noxa PPI -15.9, Mcl1-Bid inh -16.2, 14-3-3 Bad inh -6.5 and NCF1 inh 12.1.
CCC(CC)C(=O)NCc1ccc(OC)cc1 was read as Bim-Mcl-1 0.0, m-calpain inh 30.1, Mcl1 Noxa PPI -12.1, Mcl1-Bid inh -1.9, 14-3-3 Bad inh 75.5* and NCF1 inh -4.4.

Screening data as filed in PubChem.
